Growth data for eight compounds are collected here from PubChem BioAssay (NCI).

What all share (experiment): NCI-60 one-dose screen, 48 h (100 = growth as untreated, 0 = no growth, -100 = all killed)
The test system of one test is SR leukemia. As to conditions: 10 µM unless noted.
The next test concerns RPMI-8226 leukemia. The note with it: 10 µM unless noted.
For the next test, the system named is OVCAR-8 ovarian. As to conditions: 10 µM unless noted.
The next test has as its system OVCAR-5 ovarian. As to conditions: 10 µM unless noted.
For the next test, the system named is OVCAR-4 ovarian. As to conditions: 10 µM unless noted.
The subject of the next test is SK-OV-3 ovarian. As to conditions: 10 µM unless noted.
In a further test the test system is IGROV1 ovarian. As to conditions: 10 µM unless noted.
The test system of another test is OVCAR-3 ovarian. The note with it: 10 µM unless noted.
A further test deals with HS 578T breast. As to conditions: 10 µM.
Another test concerns NCI/ADR-RES ovarian. As to conditions: 10 µM unless noted.
Another test relates to T-47D breast. The note with it: 10 µM unless noted.
The test system of another test is BT-549 breast. The note with it: 10 µM unless noted.
The subject of a further test is MDA-MB-435 melanoma. The note with it: 10 µM unless noted.
The test system of a further test is SW-620 colon. As to conditions: 10 µM unless noted.
A further test concerns MCF7 breast. The note with it: 10 µM unless noted.
For the next test, the system named is HCT-116 colon. As to conditions: 10 µM unless noted.
In the next test the test system is HCC-2998 colon. As to conditions: 10 µM.
The subject of a further test is KM12 colon. The note with it: 10 µM unless noted.

The panel holds about 83,000 compounds, 20% with a hit somewhere; the sample as a whole holds those more often.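 Negative percent growth values reflect cell death: -40 means 40% of the cells present at the start died, and -100 means all died.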 Values without a mark were called inactive. Activity calls are given as the source filed them. Rule for the calls: active = growth percent below 10; inactive = the rest.

As for `COc1ccc(CCCc2c3[n+](cc4c(OC)c(OC)ccc24)CCc2cc4c(cc2-3)OCO4)cc1`, the growth in the test on SR leukemia is 37.6%; in the test with RPMI-8226 leukemia, 20.5%; with OVCAR-8 ovarian it was 48.1%; with OVCAR-5 ovarian it was 86.6%; with OVCAR-4 ovarian, 54.5%; in the test on SK-OV-3 ovarian it was 77.5%. In addition, the growth is 53.9% with IGROV1 ovarian; 30% in the test with OVCAR-3 ovarian; 97.2% with HS 578T breast; 93.7% in the test on NCI/ADR-RES ovarian; 15.6% in the test on T-47D breast; 41.8% in the test on BT-549 breast. The growth was 39.7% in the test with MDA-MB-435 melanoma; 68.9% in the test on SW-620 colon; 93.7% with MCF7 breast; 59.2% in the test on HCT-116 colon; 74% in the test with HCC-2998 colon; 30.8% in the test with KM12 colon.

Take `Cc1cc(N(CCNc2ccnc3cc(Cl)ccc23)Cc2cccs2)nc(Cl)n1`: the growth with SR leukemia is -22.9% (active); with RPMI-8226 leukemia, -23.2% (active); with OVCAR-8 ovarian it was 11.5%; in the test with OVCAR-5 ovarian, 12.8%; with OVCAR-4 ovarian, -51.3% (active); in the test with SK-OV-3 ovarian, -48.8% (active). The growth in the test on IGROV1 ovarian was -1.29% (active); in the test with OVCAR-3 ovarian, -77.4% (active); with HS 578T breast it was -5.93% (active); with NCI/ADR-RES ovarian, -2.82% (active); in the test on T-47D breast, -34.3% (active); in the test on BT-549 breast it was -55.4% (active). Also, the growth in the test on MDA-MB-435 melanoma is -1.48% (active); in the test on SW-620 colon it was 2.77% (active); in the test with MCF7 breast it was 5.64% (active); in the test with HCT-116 colon, -85% (active); in the test on HCC-2998 colon, -14.3% (active); with KM12 colon it was 34%.

Consider `COc1cc(-c2nc(C(=O)NCC(=O)O)nn2-c2ccc(Cl)cc2)cc(OC)c1OC`, for which the growth in the test with SR leukemia is 106%; with RPMI-8226 leukemia, 99%; in the test on OVCAR-8 ovarian, 102%; in the test with OVCAR-5 ovarian, 105%; with OVCAR-4 ovarian, 105%; in the test on SK-OV-3 ovarian, 98.7%. Further, the growth in the test on IGROV1 ovarian is 105%; in the test on OVCAR-3 ovarian, 107%; in the test with HS 578T breast, 106%; in the test on NCI/ADR-RES ovarian it was 105%; with T-47D breast it was 99.5%; in the test on BT-549 breast, 106%. Besides, the growth was 108% in the test on MDA-MB-435 melanoma; 108% in the test with SW-620 colon; 96.3% with MCF7 breast; 103% in the test with HCT-116 colon; 100% with HCC-2998 colon; 96.3% with KM12 colon.

Consider `COC(=O)[C@@H](OC)[C@@H]1Cc2cc3cc(OC4CC(OC5CC(O)C(O)C(C)O5)C(O)C(C)O4)c(C)c(O)c3c(O)c2C(=O)[C@H]1OC1CC(OC2CC(OC3CC(C)(O)C(O)C(C)O3)C(O)C(C)O2)C(O)C(C)O1` (some centres undefined), for which the growth in the test on SR leukemia is 4.74% (active); in the test on RPMI-8226 leukemia it was -17.5% (active); in the test on OVCAR-8 ovarian, 10.2%; with OVCAR-5 ovarian, 18.8%; with OVCAR-4 ovarian it was 3.96% (active); with SK-OV-3 ovarian it was 21%. In addition, the growth was 28% in the test on IGROV1 ovarian; 6.49% (active) in the test on OVCAR-3 ovarian; -10.5% (active) in the test on HS 578T breast; 42.7% with NCI/ADR-RES ovarian; 4% (active) with T-47D breast; -32.9% (active) in the test with BT-549 breast. For the same compound, the growth with MDA-MB-435 melanoma is -62.4% (active); in the test with SW-620 colon, 8.04% (active); in the test on MCF7 breast, 8.9% (active); with HCT-116 colon, 3.51% (active); with HCC-2998 colon, -32.9% (active); in the test on KM12 colon it was 1.5% (active).

As to `CCOC(=O)C1=C(C)N=C2Sc3cccc(OC)c3N2[C@H]1c1ccccn1`, the growth is 96.9% with SR leukemia; 106% in the test on RPMI-8226 leukemia; 97% with OVCAR-8 ovarian; 110% with OVCAR-5 ovarian; 96.3% with OVCAR-4 ovarian; 99.5% with SK-OV-3 ovarian. In addition, the growth in the test on IGROV1 ovarian was 101%; with OVCAR-3 ovarian, 107%; in the test with HS 578T breast it was 91.9%; with NCI/ADR-RES ovarian, 96.4%; with T-47D breast, 96.5%; in the test on BT-549 breast it was 101%. Also, the growth in the test with MDA-MB-435 melanoma was 110%; with SW-620 colon, 102%; in the test on MCF7 breast, 97%; in the test on HCT-116 colon, 94.9%; with HCC-2998 colon, 93.2%; in the test on KM12 colon it was 96.6%.

As to `CCN(CC)CCCC(C)Nc1cc(-c2ccc(C(F)(F)F)cc2)c(C#N)c2nc3ccccc3n12` (centres undefined), the growth in the test with SR leukemia is -17.4% (active); in the test on RPMI-8226 leukemia it was -19.9% (active); with OVCAR-8 ovarian it was 11.8%; in the test on OVCAR-5 ovarian it was 11.7%; with OVCAR-4 ovarian, -27.9% (active); in the test with SK-OV-3 ovarian it was 74.3%. For the same compound, the growth with IGROV1 ovarian is 26.1%; in the test with OVCAR-3 ovarian, 93.5%; in the test on HS 578T breast, -19.1% (active); in the test with NCI/ADR-RES ovarian, 32.2%; in the test on T-47D breast, -8.16% (active); in the test on BT-549 breast, -10.7% (active). Further, the growth in the test with MDA-MB-435 melanoma was -64.8% (active); in the test on SW-620 colon it was 12.2%; in the test with MCF7 breast, 14.1%; with HCT-116 colon it was 3.28% (active); in the test with HCC-2998 colon it was 16.6%; in the test with KM12 colon, 36.5%.

For the compound `CN1CCN(Cc2ccc(NC(=O)c3[nH]ncc3Nc3ncnc4sc5c(c34)CCCC5)cc2)CC1`, the growth was -54.3% (active) in the test with SR leukemia; -32.1% (active) in the test on RPMI-8226 leukemia; -39.6% (active) in the test with OVCAR-8 ovarian; -86.8% (active) with OVCAR-5 ovarian; -41.4% (active) with OVCAR-4 ovarian; -5.01% (active) in the test on SK-OV-3 ovarian. In addition, the growth was -60.9% (active) in the test on IGROV1 ovarian; -83.8% (active) in the test on OVCAR-3 ovarian; -32.5% (active) with HS 578T breast; -61.7% (active) in the test on NCI/ADR-RES ovarian; 9.76% (active) with T-47D breast; -20.7% (active) in the test with BT-549 breast. For the same compound, the growth is -89% (active) in the test with MDA-MB-435 melanoma; -52% (active) in the test with SW-620 colon; -67.2% (active) in the test with MCF7 breast; -96% (active) in the test on HCT-116 colon; -74.9% (active) in the test with HCC-2998 colon; -64.3% (active) in the test with KM12 colon.

On to `C=C1C(=O)O[C@H]2[C@H]1CC/C(Cn1cc(-c3cc(C)c(C)cc3C)nn1)=C\CC[C@@]1(C)O[C@@H]21`, for which the growth in the test with SR leukemia is -5.15% (active); in the test on RPMI-8226 leukemia it was -24.6% (active); with OVCAR-8 ovarian it was -55.9% (active); in the test with OVCAR-5 ovarian, -45.6% (active); in the test with OVCAR-4 ovarian it was -94.3% (active); in the test with SK-OV-3 ovarian it was 76.2%. Further, the growth in the test on IGROV1 ovarian is -63.9% (active); with OVCAR-3 ovarian, -95.2% (active); in the test with HS 578T breast, 11.6%; in the test on NCI/ADR-RES ovarian, 5.12% (active); in the test on T-47D breast it was -46.8% (active); in the test with BT-549 breast, -66.1% (active). Further, the growth in the test with MDA-MB-435 melanoma was -56.3% (active); with SW-620 colon, -79.2% (active); with MCF7 breast it was -62.3% (active); in the test with HCT-116 colon it was -87.4% (active); with HCC-2998 colon, -91.7% (active); with KM12 colon, 14.1%.
